SMN2 splice enh – enhancers of SMN2 splice variant expression; HEK293 SMN2-luciferase splicing reporter, luminescence, 30-36 h; Potency, µM (top dose mostly 46.1 µM), actives largely listed as activators; hit rate 2.8% among 210,000; AID 1458; further: nearly all actives have a fitted effect of over 55% in size
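HEK293 cells carry an SMN2 […]–luciferase reporter in which exon 7 inclusion puts luciferase in frame. Cells were plated 10-12 h before compound addition, then incubated 30-36 h at 37C. ONE-Glo luminescence was read; sodium butyrate at 4.5 mM final served as control.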
NPC1 prom act – NPC1 promoter activation | AID 485313 | Huh7 NPC1 promoter luciferase reporter, 24 h | hit rate 2.4% among 320,000 | Potency, µM (top dose mostly 9.22 µM), most hits filed as activators; further: nearly all actives have a fitted effect of over 60% in size
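Luciferase expression driven by the NPC1 promoter was measured in stably transfected Huh7 cells after a 24 h compound incubation, using a luciferase reagent and a luminescence read.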
FLuc counter – inhibits or activates purified firefly luciferase, miR-21 counter-screen. AID 588342. purified FLuc, Km substrates, luminescence inhibition. Potency, µM (series often up to 57.5 µM), usual class: inhibitors. hit rate 6.9% among 360,000. P08659; further: nearly all actives have a fitted effect of over 55% in size
Target sequence (P08659 whole entry, looked up): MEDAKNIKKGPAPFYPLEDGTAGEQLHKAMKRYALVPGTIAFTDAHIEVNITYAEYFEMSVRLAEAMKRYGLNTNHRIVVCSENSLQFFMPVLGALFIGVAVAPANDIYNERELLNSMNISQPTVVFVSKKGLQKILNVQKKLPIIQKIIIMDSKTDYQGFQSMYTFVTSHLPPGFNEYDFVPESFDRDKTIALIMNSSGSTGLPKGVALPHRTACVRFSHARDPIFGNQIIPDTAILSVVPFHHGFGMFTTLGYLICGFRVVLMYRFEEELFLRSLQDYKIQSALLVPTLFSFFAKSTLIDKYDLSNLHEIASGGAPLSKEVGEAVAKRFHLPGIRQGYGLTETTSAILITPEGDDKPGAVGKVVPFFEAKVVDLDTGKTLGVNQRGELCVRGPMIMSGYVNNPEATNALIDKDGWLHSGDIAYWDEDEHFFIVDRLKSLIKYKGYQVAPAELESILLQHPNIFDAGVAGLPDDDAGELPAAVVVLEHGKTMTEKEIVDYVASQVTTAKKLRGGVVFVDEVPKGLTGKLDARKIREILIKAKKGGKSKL
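Purified P. pyralis luciferase (10nM final) with 10uM D-luciferin and 10uM ATP (Km levels) in 50mM Tris acetate pH 7.5, 10mM Mg acetate, 0.01% Tween-20, 0.05% BSA; qHTS 6-point titration, ~60 µM downward; luminescence read.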
ELG1 genotox – induces genotoxicity in HEK293T cells with luciferase-tagged ELG1; HEK293T ELG1-luciferase reporter, luminescence, 16 h; Potency, µM (doses to about 46 µM), actives largely listed as activators; hit rate 1.3% among 330,000; further: nearly all actives have a fitted effect of over 60% in size
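DMSO vehicle served as control against compound-treated ELG1-luciferase HEK293T cells; exposure lasted 16 hr at 37 °C and 5% CO2, followed by ONE-Glo luminescence detection after 30 min.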
Rab9 prom act – activators of Rab9 promoter | Huh7 Rab9 promoter-luciferase reporter, luminescence, 24 h | Potency, µM (titrated, usually from 9.22 µM), usual class: activators | hit rate 2.8% among 320,000 | AID 485297; further: nearly all actives have a fitted effect of over 60% in size
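Huh7 cells stably carrying a Rab9 promoter-luciferase reporter, 1500 cells per well in OP-MEM I with 10% FBS, treated with compound 24 hours at 37C. Luciferase activity read by luminescence after 10 minutes with Amplite reagent.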
Large screens that a line does not name were inactive. A selection: hits, their analogues and other compounds. The true share with any hit is near 7.5%. The call rests on the fitted dose curve; in most records, active means well fitted curve in the direction sought with a large enough effect; inconclusive means small, poorly fitted or top-dose-only effect, or another doubt; inactive means no such curve, though single readings can be large; an effect the other way counts as inactive or inconclusive.

c1ccc(-c2nnc(-c3ccccc3)o2)cc1	SMN2 splice enh 12.6µM, NPC1 prom act 1.58µM, FLuc counter 5.36µM, ELG1 genotox inconclusive, Rab9 prom act 1.41µM
c1cn2c(NC3CCCC3)c(-c3ccc(N4CCOCC4)cc3)nc2cn1	NPC1 prom act inconclusive, FLuc counter 2.1µM, ELG1 genotox inconclusive, Rab9 prom act inconclusive
CCn1nc(C(=O)Nc2ccc(S(=O)(=O)Nc3nccs3)cc2)c2ccccc2c1=O	SMN2 splice enh 14µM
CS(=O)(=O)c1ccc(NCCc2ccccn2)c([N+](=O)[O-])c1	none (no result: SMN2 splice enh)
COc1ccc(NC2=NCC(=O)N2c2ccccc2)c(OC)c1	none
COc1ccc(Cl)cc1NC(=O)CN(C)C(=O)COc1ccccc1F	none
Cc1ccc(OCC(=O)N2CCN(C(=O)c3cccc(F)c3)CC2)cc1	none
Fc1ccc(-c2cnn3c(-c4ccncc4)ccnc23)cc1	SMN2 splice enh 4.5µM, NPC1 prom act 0.35µM, FLuc counter 1.2µM, Rab9 prom act 0.4µM
O=C(c1ccc(-c2nc3ccccc3s2)o1)N1CCN(c2ccccc2O)CC1	NPC1 prom act inconclusive, FLuc counter 16.9µM, Rab9 prom act inconclusive (no result: SMN2 splice enh)
CC(=O)/C=C\c1ccccc1OC(=O)c1cc2ccccc2oc1=O	none (no result: SMN2 splice enh)
CN(/N=C/c1ccc2c(c1)OCO2)c1ccccc1	SMN2 splice enh 20µM, NPC1 prom act 4µM, FLuc counter 6.7µM, ELG1 genotox inconclusive, Rab9 prom act 2.8µM
COc1ccc(C(=O)NNC2=NS(=O)(=O)c3ccccc32)cc1OC	FLuc counter 15.1µM (no result: SMN2 splice enh)
Cc1cccc2cc(/C=N/NC(=O)CN3CCCCC3)c(Cl)nc12	none
Cc1cc(C(=O)CSc2nc3ccccc3c(=O)n2C)c(C)n1CC1CCCO1 (stereo not given)	FLuc counter inconclusive
COc1ccc(-c2cc(=O)c3cc(OC)ccc3[nH]2)cc1	SMN2 splice enh 2.5µM, NPC1 prom act 3.5µM, FLuc counter 3.4µM, ELG1 genotox 9.2µM, Rab9 prom act 1.4µM
Cc1ccc(S(=O)(=O)N2CCn3cccc3C2C)cc1 (stereo not given)	none (no result: SMN2 splice enh)
Cc1cc2cc(CNC(=S)Nc3ccc(OC(F)F)cc3)ccc2n1C	none
O=[N+]([O-])CC(=Nc1ccc(Cl)cc1)N/N=C\c1oc(O)c2ccccc12	NPC1 prom act inconclusive, FLuc counter 12µM, Rab9 prom act inconclusive
Cc1cccc(Nc2nnc(SCC(=O)Nc3cccc(S(=O)(=O)N4CCCCC4)c3)s2)c1	FLuc counter 2.7µM
COC(=O)c1cc(NC(=O)N2c3ccccc3Sc3ccccc32)cc(C(=O)OC)c1	none
Cc1cccc(Nc2nn3c(=O)c4ccccc4nc3s2)c1	SMN2 splice enh 7.94µM, NPC1 prom act 3.98µM, FLuc counter inconclusive, Rab9 prom act inconclusive
O=C(CSc1ccc(F)cc1)Nc1ccc(C2SCCS2)cc1	NPC1 prom act inconclusive, FLuc counter 11µM, ELG1 genotox inconclusive, Rab9 prom act inconclusive (no result: SMN2 splice enh)
Cc1nc(Cl)sc1C(=O)Nc1ccc(C(C)(C)C)cc1	FLuc counter 10.7µM, ELG1 genotox inconclusive (no result: SMN2 splice enh)
CC(C)Sc1ncnc2c1oc1ccccc12	FLuc counter 23.9µM
COc1ccc(C(=O)Nc2cccc(C(=O)NCc3ccccc3)c2)cc1	FLuc counter 12µM
CCOc1ccc(Br)cc1C(=O)N/N=C/c1cccc(C)n1	none (no result: SMN2 splice enh)
Cc1cc(C(=O)Nc2cccc(C(=O)O)c2)c(C)o1	SMN2 splice enh inconclusive, NPC1 prom act 3.55µM, FLuc counter 10.7µM, ELG1 genotox inconclusive, Rab9 prom act 3.98µM
COc1ccc(-n2nc(C(=O)NCC(=O)N3CCCC3)c3ccccc3c2=O)c(OC)c1	FLuc counter 13.5µM (no result: SMN2 splice enh)
Cc1ccn2cc(-c3cccc(S(=O)(=O)N4CC(C)OC(C)C4)c3)nc2c1 (stereo not given)	FLuc counter inconclusive (no result: SMN2 splice enh)
CC1(C)Oc2ccc3ccc(=O)oc3c2-c2cn[nH]c21	SMN2 splice enh 14µM, ELG1 genotox inconclusive
N/C(=N\N=C\c1ccc(O)cc1)c1nonc1N	SMN2 splice enh 15.8µM, NPC1 prom act 3.16µM, FLuc counter 10.7µM, ELG1 genotox inconclusive, Rab9 prom act 3.55µM
CCN(CC)Cc1c(O)ccc2c(=O)c(-c3ccccc3Cl)coc12	none (no result: SMN2 splice enh)
COc1ccc(NCc2nc3ccccc3n2CCOc2ccccc2)cc1	SMN2 splice enh inconclusive, NPC1 prom act inconclusive, FLuc counter 13µM, ELG1 genotox 21µM, Rab9 prom act inconclusive
COc1ccc(-c2cc(C(=O)NCCc3ccccc3)c3c(-c4ccccc4)[nH]nc3n2)cc1OC	none (no result: NPC1 prom act, ELG1 genotox, Rab9 prom act)
Clc1ccc(-c2noc(COc3ccccc3)n2)cc1	FLuc counter 13.5µM
CC1=NN(c2nc(-c3ccc(C)cc3)cs2)C(=O)C1N=Nc1ccccc1O (stereo not given)	FLuc counter 11µM (no result: SMN2 splice enh)
CCOC(=O)c1ccccc1NC(=O)c1ccc2c(Cl)c3c(nc2c1)CCC3	FLuc counter 5.36µM (no result: NPC1 prom act, ELG1 genotox, Rab9 prom act)

Source: PubChem BioAssay
